dFosB act-1: activators of delta FosB homodimer, primary screen, biochemical, fluorescence polarization, TAMRA-CDK5 oligo, single point; Protein FosB (Mus musculus), P13346; activation, % at 25 µM; AID 493131, 2011; 340,000 tested, 0.99% active; purified delta FosB; percent of positive-control signal above neutral wells;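 active means mean activation above about 17%, with every replicate also reaching it, limit read from the data, passing the limit was not always enough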
Target sequence (P13346 whole entry, looked up): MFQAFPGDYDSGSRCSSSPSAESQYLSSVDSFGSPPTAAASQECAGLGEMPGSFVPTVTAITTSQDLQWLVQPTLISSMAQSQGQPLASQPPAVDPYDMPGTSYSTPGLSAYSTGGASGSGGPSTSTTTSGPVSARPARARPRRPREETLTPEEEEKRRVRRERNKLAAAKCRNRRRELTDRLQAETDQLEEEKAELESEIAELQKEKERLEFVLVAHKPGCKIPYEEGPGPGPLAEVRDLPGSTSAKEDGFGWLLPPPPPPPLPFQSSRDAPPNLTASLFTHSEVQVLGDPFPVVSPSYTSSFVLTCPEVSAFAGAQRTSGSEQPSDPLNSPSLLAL
PolyA inhibitor: polyadenylation inhibitors in yeast reporter cells, primary screen, luminescence, S. cerevisiae. 300,000 tested, 0.02% active. S. cerevisiae SKY197-pL101 polyadenylation reporter, beta-gal luminescence; efflux-impaired pdr1/pdr3 knockout yeast; score 100 = 6 SD above DMSO. activity score, % at 12 µM;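 active means lowest replicate activity score at least 50, where 100 means six control SD above control mean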;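 further: yeast exposed to compound for 9 h at 30 °C; higher score means more reporter readthrough which indicates perturbed polyadenylation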
NALP1 inh: NALP1 inflammasome inhibitors in reconstituted yeast, colorimetric, S. cerevisiae, triplicate retest | 280,000 tested, 0.61% active | inhibition, % at 10 µM | S. cerevisiae NALP1/ASC/caspase-1 growth, X-gal OD620, 72 h; in the data active means inhibition mostly above about 24%, no sharp cut-off; inactive means mostly below about 32%
NALP3 yeast inh: NALP3 inflammasome inhibitors in reconstituted yeast, primary screen, luminescence, uHTS; Yeast reconstituted NLRP3/ASC/caspase-1, beta-gal luminescence, 24 h; inhibition, % at 10 µM; 330,000 tested, 0.39% active; AID 2825, 2010;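 active means inhibition of 50% or more; inactive means inhibition below 50%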
EBNA-1 inhibitor: EBNA-1 DNA-binding inhibitors, primary screen, biochemical, fluorescence polarization | inhibition, % at 14.8 µM | 300,000 tested, 0.34% active; in the data active means inhibition above about 28%
ZTA counter: blocks Epstein-Barr virus ZTA, an EBNA-1 counter-screen; ZTA-DNA binding, fluorescence polarization; inhibition, % at 11 µM; 320,000 tested, 0.15% active; in the data active means inhibition above about 33%
Target sequence (P03206 whole entry, looked up): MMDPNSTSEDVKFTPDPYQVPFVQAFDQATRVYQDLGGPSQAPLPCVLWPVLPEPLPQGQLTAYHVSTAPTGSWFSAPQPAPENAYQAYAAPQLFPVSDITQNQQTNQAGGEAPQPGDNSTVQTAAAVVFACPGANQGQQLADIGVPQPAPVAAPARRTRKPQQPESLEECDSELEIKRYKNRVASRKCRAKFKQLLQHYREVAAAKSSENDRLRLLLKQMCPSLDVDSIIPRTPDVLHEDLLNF
dFosB act-2: activators of mouse delta FosB DNA binding, confirmation, biochemical, fluorescence polarization, TAMRA-CDK5 oligo, cherry-picked samples. AID 588690, 2011. shares compounds with dFosB act-1. purified delta FosB; normalised: neutral wells 0, positive control 100. 2,400 tested, under 10 active. activation, % at 24.9 µM;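 active means highest replicate activation at or above 34% and every replicate reaching that threshold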;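 further: higher polarization means more probe DNA bound by delta FosB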
Large screens that a line does not name were inactive (follow-up assays come after a bar, where shown). A selection: hits, their analogues and other compounds. The true share with any hit is near 2.2%.

Cc1ccc([N+](=O)[O-])cc1NC(=O)C1CCCC1	none
CS(=O)(=O)c1ccc(NC(=O)c2ccc3c(c2)S(=O)(=O)N=C2CCCCCN23)cc1	none (no result: NALP1 inh)
CCOc1ccc(NC(=O)C2CCCN(S(=O)(=O)c3c(C)noc3C)C2)cc1 (configuration not stated)	none
O=C(NNC(=O)c1sc2cccc(Cl)c2c1Cl)Nc1ccccc1	dFosB act-1 76 | dFosB act-2 inactive
Cc1nc2cc(C(=O)OCC(=O)NC34CC5CC(CC(C5)C3)C4)ccc2n1-c1ccccc1	dFosB act-1 65.4 (no result: NALP1 inh) | dFosB act-2 inactive
CN(C)c1nc(NCc2ccccc2)nc(N/N=C/c2ccc(Cl)cc2Cl)n1	dFosB act-1 17.4 | dFosB act-2 inactive
CCc1ccccc1NC(=O)c1nnn(CC(=O)Nc2cccc(C)c2C)c1N	dFosB act-1 42 | dFosB act-2 inactive
Cc1ccc([C@H]2C(C(=O)O)=CC[C@@H](c3ccc(C)cc3)N2S(=O)(=O)c2ccc(C)cc2)cc1	none (no result: PolyA inhibitor, NALP1 inh, EBNA-1 inhibitor, ZTA counter)
Cc1ccsc1C(=O)Nc1ccc(O)c(-c2nc3ccccc3s2)c1	none
O=C(CN1C(=O)/C(=C/c2ccc(C(F)(F)F)cc2)Sc2ccccc21)NCCCN1CCOCC1	dFosB act-1 25.1 | dFosB act-2 inactive
CCOC(=O)c1c(NC(=O)COC(=O)Cn2c(C)nc3ccccc32)sc2c1CCCC2	dFosB act-1 39 | dFosB act-2 inactive
Nc1nonc1-n1nnc(C(=O)N/N=C/c2ccccc2Cl)c1COc1ccc(F)cc1	dFosB act-1 27 (no result: NALP1 inh) | dFosB act-2 inactive
Cc1cc(C)cc(NC(=O)[C@H](NC(=O)[C@@H]2Cc3ccccc3CN2)c2ccccc2)c1	dFosB act-1 47 | dFosB act-2 inactive
CN(C)c1ccc(N=Cc2nc(-c3ccccc3)oc2O)cc1	none
Clc1ccc(-c2cccs2)nn1	none
O=C(N=C1SC2CS(=O)(=O)CC2N1CCc1ccc(F)cc1)C1CCCCC1 (configuration not stated)	none
Cn1c(=O)[nH]c(=O)c2c1[nH]c(=S)n2Cc1ccc(Cl)cc1	none
Cc1c(CC(=O)N[C@H](C(=O)O)C(C)C)c(=O)oc2cc3c(cc12)CCC(C)(C)O3	none (no result: EBNA-1 inhibitor, ZTA counter)
O=S(=O)(c1ccc(F)c(F)c1)N1CCN(S(=O)(=O)c2cccs2)CC1	none
Cc1nn(-c2cccc(Cl)c2)c(Cl)c1/C=N/NC(=O)c1cccnc1	dFosB act-1 23 | dFosB act-2 inactive
CCN(C(=O)c1ccco1)C1C2CC3CC(C2)CC1C3 (configuration not stated)	none
CN1CCc2c(sc(NC(=O)c3cc4cc([N+](=O)[O-])ccc4s3)c2C(N)=O)C1	none (no result: dFosB act-1, NALP3 yeast inh, EBNA-1 inhibitor, ZTA counter)
CCOc1ccc(NC(=S)NC(=O)/C=C/c2ccc(OC)c(OC)c2)c([N+](=O)[O-])c1	dFosB act-1 25 | dFosB act-2 inactive
CCOC(=O)c1ccc(Nc2ncnc3c2cnn3C)cc1	none
Cc1ccc(S(=O)(=O)NNC(=O)c2c(O)c3ccccc3[nH]c2=O)cc1	dFosB act-1 21 | dFosB act-2 inactive
CCOc1ccc(S(=O)(=O)NCCC(=O)OCC(=O)NC(=O)c2cccn2C)cc1	none (no result: PolyA inhibitor, NALP1 inh, EBNA-1 inhibitor, ZTA counter)
CCOc1ccc(/C=N/N2C(=O)C(CC(=O)Nc3ccc(F)cc3F)SC2=NC)cc1OC (configuration not stated)	dFosB act-1 26 | dFosB act-2 inactive
COCCSc1nnc(NC(=O)c2ccc(OC)c([N+](=O)[O-])c2)s1	dFosB act-1 26, PolyA inhibitor inconclusive | dFosB act-2 inactive
COC(=O)[C@@]12CCCCN1[C@H](c1ccc(-c3ccc(C(C)=O)cc3)cc1)[C@@H]1C(=O)N(C)C(=O)[C@@H]12	none (no result: NALP1 inh)
Cc1c(C)c2ccc(OCC(=O)Nc3nccs3)cc2oc1=O	dFosB act-1 31 | dFosB act-2 inactive
CC(C)c1ccc(NC(=O)[C@@H](C)NC(=O)[C@@H]2Cc3ccccc3CN2)cc1	none
COC(=O)c1ccc(Cn2cnc3c(cnn3-c3ccc(F)cc3)c2=O)o1	none
O=C(CNC(=O)c1sc2ccccc2c1Cl)Nc1ccccc1F	none (no result: NALP1 inh)
CCN1CCN(c2ccc(S(=O)(=O)N3CCOCC3)cc2NC(=O)c2cc(Cl)nc3ccccc23)CC1	none (no result: NALP1 inh)
O=C(NCC(=O)N1CCC(Cc2ccccc2)CC1)c1ccc(Cl)cc1	none
O=C(NCCN1CCCC1)c1ccc(Cl)cc1	none
CN(C)CCN(C(=O)c1ccc(S(=O)(=O)N(C)c2ccccc2)cc1)c1nc2ccc(Cl)cc2s1	dFosB act-1 28 | dFosB act-2 inactive
CCOC(=O)c1c(NC(=O)Cn2c(C)nc3ccccc32)sc2c1CCC2	none (no result: NALP1 inh)
Cc1cccn2c(=O)c3cc(C(=O)NC4CCCC4)c(=N)n(Cc4ccc(F)cc4)c3nc12	none
Cc1nc(SCC(=O)NC(C)c2ccccc2)c2oc3ccccc3c2n1 (configuration not stated)	dFosB act-1 35 | dFosB act-2 inactive
Cc1nn(Cc2c(Cl)cccc2Cl)c(Cl)c1/C=N/NC(=O)c1cccnc1	dFosB act-1 56 | dFosB act-2 inactive
COc1ccc(N(CC(=O)Nc2ccc(F)c(Cl)c2)S(=O)(=O)c2c(C)noc2C)cc1	dFosB act-1 28 | dFosB act-2 inactive
COc1ccccc1N(C)S(=O)(=O)c1ccc(C(=O)Nc2cc(OC)c(OC)c(OC)c2)cc1	none (no result: PolyA inhibitor, NALP1 inh, NALP3 yeast inh, EBNA-1 inhibitor, ZTA counter)
Cc1cc(C)c2nc(NCCCNC(=S)NCCCN(C)C)c(C#N)cc2c1	dFosB act-1 32 | dFosB act-2 inconclusive
Cc1ccc(C(=O)Nc2c(N)nc(SCC(=O)Nc3cc(C)on3)[nH]c2=O)cc1	dFosB act-1 25.6 | dFosB act-2 inactive
COc1ccc(/C=N\NC(=O)c2cc(OCC(F)(F)F)ccc2OCC(F)(F)F)cc1	dFosB act-1 18 | dFosB act-2 inactive
O=C(CNC(=O)c1ccccc1Cl)N/N=C/c1ccc2c(c1)OCO2	none
NS(=O)(=O)c1ccc(NC(=O)c2ccc(CSc3ccccc3)o2)cc1	dFosB act-1 34 | dFosB act-2 inactive
CCOc1cc(/C=N\NC(=O)Cc2ccccc2)ccc1OCC(=O)Nc1ccc(C)c(C)c1	dFosB act-1 24.0 (no result: PolyA inhibitor) | dFosB act-2 inactive
O=C(N/N=C/c1ccc(-c2cccc([N+](=O)[O-])c2)o1)c1ccccc1O	dFosB act-1 22 | dFosB act-2 inactive
NS(=O)(=O)c1ccc(CCNC(=O)c2ccc(NC3=NC4CS(=O)(=O)CC4S3)cc2)cc1 (configuration not stated)	dFosB act-1 18 | dFosB act-2 inactive
O=C(Nc1cccc(NC(=O)c2ccco2)c1)c1ccc([N+](=O)[O-])cc1	dFosB act-1 20 | dFosB act-2 inactive
Cc1c(C(=O)OCC(=O)N2CC(=O)Nc3ccccc32)oc2ccccc12	dFosB act-1 33 | dFosB act-2 inactive
COCCN1CC(C(=O)N2CCC(Oc3ccccc3OC)CC2)CCC1=O (configuration not stated)	none
O=C(CCn1ccnc1)Nc1cc(Cl)ccc1O	none
CC(=O)Nc1ccccc1-c1nnn(CC(=O)Nc2ccc3c(c2)OCCO3)n1	none

Bioassay records as filed in PubChem.
